# Most compounds without a hit are left out; they make up all but 4.2% or so of the library.
# Hsp90 Hop PPI = changes Hsp90-Hop TPR2A binding signal, up or down; Potency, µM (top dose mostly 57 µM), for inactives: at the top dose activity change, negative = inhibition; AID 595; AlphaScreen TPR2A-His6 binding biotin-Hsp90 C-terminal peptide; 71,000 compounds, 0.44% hits; active = well fitted curve in either direction with a large enough effect; inconclusive = small, poorly fitted or top-dose-only effect, or another doubt; note: potency is the fitted concentration of half-maximal effect; % is set by controls: 0 for no effect and ±100 for the full control effect
# DNA Pol III inh = blocks replication by bacterial DNA polymerase III holoenzyme. reconstituted DNA polymerase III holoenzyme replication, biochemical. Potency, µM (doses to about 57.1 µM), inactives show top-dose activity change, negative = inhibition. 71,000 compounds, 0.25% hits; note: potency is the fitted concentration of half-maximal effect; % is set by controls: 0 for no effect and ±100 for the full control effect
#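 Reconstituted *E. coli* holoenzyme (0.35 nM Pol III, 1 nM beta, 154 nM SSB, 2 nM primase) was preincubated with compound for 15 min at RT. Synthesis on 1.4 nM ssM13Gori ran 35 min, then was stopped with PicoGreen/EDTA and read as dsDNA fluorescence.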
# TsaE inh = displaces an ADP probe from E. coli YjeE (TsaE) | P0AF67 | purified YjeE enzyme, qHTS inhibition assay | Potency, µM | 71,000 compounds, 0.05% hits | AID 605
#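 Purified YjeE (10 uM) with BODIPY Texas Red-labeled ADP probe (2 uM); compounds pin-transferred, 15 min at room temperature. Binding inhibition read as decreased fluorescence polarization; ADP titration as control.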
# Tau filament bind = binders of human tau filaments; recombinant tau filaments, thioflavin S fluorescence, 15 h; filaments grown with octadecylsulfate alongside compound; Potency, µM (titrated, usually from 57.1 µM), for the others: top-dose activity change, negative = inhibition; 71,000 compounds, 2% hits;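 note: potency is the fitted concentration of half-maximal effect; % is set by controls: 0 for no effect and ±100 for the full control effect; actives lower thioflavin S fluorescence by blocking filaments or displacing dye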
#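 His-tagged recombinant human tau (exons 2, 3, 10; 1 uM final) fibrillized with 30 uM sodium octadecylsulfate, 15 h at 37 C, in pH 7.4 HEPES buffer with 10 uM thioflavine S and 5 mM DTT. Reduced ThS fluorescence (450/510 nm) marks activity.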
# ERK AVP block = inhibitors of vasopressin-stimulated ERK signaling pathway. HEK293-V1b, vasopressin-stimulated pERK AlphaScreen. Potency, µM (highest dose often 57.5 µM), inactives show at the highest dose activity, negative = inhibition, hits mostly inhibitors. 72,000 compounds, 0.99% hits; note: potency is the fitted concentration of half-maximal effect; % is set by controls: 0 for no effect and ±100 for the full control effect; nearly all actives have a fitted effect of over 55% in size
#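 Phosphorylated ERK1/2 detected via AlphaScreen bead proximity in lysates of V1b-expressing HEK293 cells given 25 nM vasopressin for 5 min after 30 min compound exposure (37 °C). AC50 from Hill equation; basal DMSO 0%, vasopressin 100%.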
# ALOX15 inhib = 15-hLO (ALOX15) enzyme inhibition; P16050; AID 887; purified 15hLO-1, xylenol orange hydroperoxide absorbance; Potency, µM (titrated, usually from 57.1 µM), for the others: top-dose activity change, negative = inhibition, usual class: inhibitors; 74,000 compounds, 1.4% hits; note: potency is the fitted concentration of half-maximal effect; % is set by controls: 0 for no effect and ±100 for the full control effect; nearly all actives have a fitted effect of over 55% in size
# Target sequence (P16050 whole entry, looked up): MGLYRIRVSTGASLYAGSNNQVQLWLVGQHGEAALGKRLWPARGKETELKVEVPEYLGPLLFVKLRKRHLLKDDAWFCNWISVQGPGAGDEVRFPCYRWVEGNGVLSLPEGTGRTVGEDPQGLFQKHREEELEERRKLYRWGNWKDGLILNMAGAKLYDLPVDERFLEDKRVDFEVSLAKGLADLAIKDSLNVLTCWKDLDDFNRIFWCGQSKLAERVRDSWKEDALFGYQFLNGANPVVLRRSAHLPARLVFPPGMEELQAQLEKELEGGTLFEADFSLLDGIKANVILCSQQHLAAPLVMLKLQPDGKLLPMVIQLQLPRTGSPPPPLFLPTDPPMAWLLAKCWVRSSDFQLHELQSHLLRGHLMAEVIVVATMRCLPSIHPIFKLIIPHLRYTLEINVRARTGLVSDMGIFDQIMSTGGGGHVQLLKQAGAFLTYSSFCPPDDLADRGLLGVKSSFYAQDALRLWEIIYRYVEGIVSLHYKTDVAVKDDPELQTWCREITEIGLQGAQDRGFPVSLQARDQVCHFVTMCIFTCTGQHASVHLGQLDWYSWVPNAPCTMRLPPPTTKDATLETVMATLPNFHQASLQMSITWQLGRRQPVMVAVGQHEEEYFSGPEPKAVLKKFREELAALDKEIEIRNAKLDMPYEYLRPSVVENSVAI
#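 Inhibition is scored from a chromogenic endpoint. After 15 min enzyme-compound contact, arachidonic acid (50 uM final) reacts 6 min with 40 nM 15hLO-1 at room temperature, then Fe-XO reagent is added for 30 min and absorbance ratio recorded.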
# The depositor's hits bear a star; i = inactive; u = inconclusive; x = no result shown; [ ] = another dose, or the depositor's remark. Unless noted, calls come from the whole dose curve; as a rule, active = well fitted curve in the direction sought with a large enough effect; inconclusive = small, poorly fitted or top-dose-only effect, or another doubt; inactive = no such curve, though single readings can be large; an effect the other way counts as inactive or inconclusive.
SMILES,Hsp90 Hop PPI,DNA Pol III inh,TsaE inh,Tau filament bind,ERK AVP block,ALOX15 inhib
C/C=C/COC(=O)c1[nH]c2c(c1C)C(=O)CC(c1ccc(N(C)C)cc1)C2 (stereo not drawn),-5.6%,0.2%,i,78.6%,u,4.2%
Cc1ccc(CN2CCC(C(=O)NCCC(C)C)CC2)o1,-1.8%,-0.3%,i,-14.2%,-1.5%,17.5%
CCc1nnc(N2CCN(c3ncnc4c3oc3ccccc34)CC2)s1,-1.4%,-9.7%,i,23.1%,-17.3%,-8.7%
COc1ccc(-c2c3c(=O)n(C)c(=O)n(C)c3c3nnc4ccccc4n23)cc1,-1.9%,5.1%,i,50.7%,-5.5%,7.6%
COc1ccc(OC)c(Nc2nc(-c3sc(N)nc3C)cs2)c1,u,-5.2%,i,10µM*,8.7%,-2.2%
CCOc1ccc2c(c1)C(C)=CC(C)(C)N2,-2.7%,3.4%,i,-7.4%,-16.3%,25.1µM*
Cc1ccccc1Nc1nnc(SCC(=O)NC(=O)NCc2ccco2)s1,-6.9%,-6.3%,i,-8.6%,u,15.8µM*
O=C(CSc1nnc(Nc2ccccc2F)s1)NCc1ccco1,-1.9%,-5.3%,i,4.8%,u,-29.4%
O=C1c2ccccc2C(=O)c2c(O)c(O)cc(O)c21,x,x,x,x,31.6µM*,5.01µM*
CN(c1ccc(C(=O)O)cc1)S(=O)(=O)c1ccccc1,0.6%,-3.5%,i,-3.7%,2.4%,6.9%
O=C(Nc1ccc2nc(-c3ccco3)[nH]c2c1)c1cccs1,-19.5%,-3.7%,i,20µM*,-28.5%,-27.2%
COC(=O)c1cc(-c2ccc(OC)c(OC)c2)on1,-2.7%,-4.7%,i,-1.3%,7.94µM*,-4.0%
Cn1c(=O)c2c(nc(Br)n2CCCc2ccccc2)n(C)c1=O,-2.4%,-1.1%,i,-4.9%,-22.3%,-3.2%
O=C(CSc1nnc(-c2ccc(OC(F)F)cc2)o1)N1CCOCC1,-2.7%,-5.8%,i,2.5%,12.4%,3.4%
O=C(NCc1ccco1)c1cccc(NC(=O)c2ccccc2)c1,-8.4%,4.3%,i,-3.6%,u,2.5%
Nc1nc(CN2CCN(c3cccc(Cl)c3)CC2)nc(N2CCCc3ccccc32)n1,-10.9%,-4.5%,i,0.4%,6.31µM*,-20.0%
O=c1c(-c2cc(F)cc(F)c2)nc2cnc(N3CCNCC3)nc2n1-c1ccccc1,9.2%,-10.0%,i,3.98µM*,-28.6%,1.7%
Cc1cc(C)c2cc(C(c3nnnn3C3CCCC3)N3CCOCC3)c(=O)[nH]c2c1 (stereo not drawn),-2.7%,-8.7%,i,-10.2%,2.9%,-14.6%
Cc1nnc(SCc2ccccc2C#N)n1-c1ccccc1,-4.6%,-5.4%,i,-21.3%,-19.0%,u
CC(c1ccccc1)n1cnc2ccccc21 (stereo not drawn),-3.5%,0.0%,i,0.5%,0.7%,7.4%
CCn1c(Cc2ccccc2)nnc1SCC(=O)Nc1nc2ccccc2s1,0.7%,0.2%,i,7.3%,-9.3%,25.1µM*
COc1ccc(OC)c(C2CC(=O)N3CN(c4ccccc4)CSC3=C2C#N)c1 (stereo not drawn),-9.8%,-4.7%,i,-14.9%,-15.1%,u
COc1ccc(Cn2nnnc2C(c2cccs2)N2CCN(c3ccccc3)CC2)cc1 (stereo not drawn),-1.3%,-2.7%,i,4.4%,4.5%,3.2%
C=CCNc1nc(NCc2ccco2)nc(OCC)n1,u,-3.5%,i,-8.1%,25.1µM*,-9.8%

# Screening data as filed in PubChem.
